Structures are written as SMILES. Whole data set: some 110,000 compounds, median “z-score” near -0.1, cut for the highest 2% near 2. For the sample, the highest values were picked, then their nearest neighbours and some compounds at random. Active and inactive are the calls of the source.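 Rule for the calls: active = z-score in the third read window above 3 or below -3; inactive = the rest.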

We go through 33 compounds from PubChem BioAssay AID488969 (Vanderbilt High Throughput Screening Facility, 2010).

The target in this assay is Metabotropic glutamate receptor 8 (Rattus norvegicus) (UniProt P70579). Description: rat mGluR8 modulators via GIRK flux, primary screen, cell-based, thallium flux, HTS (AID 488969). The conditions noted are these: HEK293 rat mGluR8, GIRK (G protein-gated inwardly rectifying potassium channel) thallium flux, FluoZin2; at 10 µM; stronger effect = higher value; submaximal glutamate (EC20) added with thallium.
Chain of Metabotropic glutamate receptor 8 (Rattus norvegicus) (P70579 whole entry, looked up): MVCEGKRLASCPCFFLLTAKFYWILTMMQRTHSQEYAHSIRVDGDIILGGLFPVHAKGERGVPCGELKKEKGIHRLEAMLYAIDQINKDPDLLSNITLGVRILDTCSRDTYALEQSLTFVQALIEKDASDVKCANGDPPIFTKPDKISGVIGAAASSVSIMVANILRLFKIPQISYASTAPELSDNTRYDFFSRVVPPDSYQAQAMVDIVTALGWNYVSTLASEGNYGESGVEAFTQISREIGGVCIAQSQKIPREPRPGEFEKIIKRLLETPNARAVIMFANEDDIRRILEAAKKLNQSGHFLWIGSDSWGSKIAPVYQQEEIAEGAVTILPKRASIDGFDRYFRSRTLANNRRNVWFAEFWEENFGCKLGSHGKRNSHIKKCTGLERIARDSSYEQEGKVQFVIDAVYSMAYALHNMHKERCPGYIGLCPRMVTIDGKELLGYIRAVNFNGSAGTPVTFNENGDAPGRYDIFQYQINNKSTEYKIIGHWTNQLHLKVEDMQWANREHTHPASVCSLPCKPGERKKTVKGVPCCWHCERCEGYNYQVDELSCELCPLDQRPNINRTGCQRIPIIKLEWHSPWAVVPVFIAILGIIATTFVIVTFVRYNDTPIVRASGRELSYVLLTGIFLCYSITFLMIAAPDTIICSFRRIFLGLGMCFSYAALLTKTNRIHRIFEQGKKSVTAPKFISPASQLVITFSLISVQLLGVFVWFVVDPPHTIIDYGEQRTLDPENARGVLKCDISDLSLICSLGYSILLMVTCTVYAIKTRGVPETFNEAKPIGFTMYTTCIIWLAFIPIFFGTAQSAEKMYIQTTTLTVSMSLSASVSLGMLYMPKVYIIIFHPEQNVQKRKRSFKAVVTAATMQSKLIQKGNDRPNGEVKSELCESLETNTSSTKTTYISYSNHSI
Consider `COC(=O)c1sccc1NC(=O)COc1ccccc1Cl`, for which the z-score was -0.212.

In turn, `COC(=O)c1ccccc1NC(=O)C1CC(=O)N(c2ccc(C)cc2)C1` (stereo not drawn) had a z-score of -0.265.

In turn, `CN(C(=O)c1ccc(C(=O)N(C)C2CCCCC2)cc1)C1CCCCC1` showed a z-score of 0.244.

As to `CNC(=S)N1CCN(C(=O)C2CCCO2)CC1` (stereo not drawn), the z-score was -0.25.

Compound `CC12CNCC(C)(CN(C(c3ccccc3)c3ccccc3)C1)C2` gave a z-score of 1.25.

For the compound `Cc1ccc(C(=O)c2oc3ccccc3c2NC(=O)c2cc(-c3ccccc3O)n[nH]2)cc1`, the z-score is 0.291.

Compound `CC(C)(C)Nc1nc(NN)nc(NC(C)(C)C)n1` gave a z-score of -0.766.

`Cc1nc2ccc(S(=O)(=O)NCC(=O)N3CCOCC3)cc2s1`: the z-score is -0.0788.

Compound `CCc1ccccc1N(C)C(=O)CCc1nc(-c2ccc(C)cc2)no1` registered a z-score of 2.44.

`COC(=O)c1ccccc1NC(=O)c1cn(-c2ccc(C)c(C)c2)c(=O)c2ccccc12` had a z-score of 0.0214.

As to `CCCCCCN1C2=NCCN2c2ccccc21`, the z-score is 7.63 (active).

For `O=[N+]([O-])c1cccc(S(=O)(=O)N2CCC(c3nc(-c4ccncc4)no3)CC2)c1`, the z-score amounted to -0.207.

For the compound `S=C(Nc1ccccc1)c1nc2ccccc2s1`, the z-score turned out to be 2.64.

The compound `CCn1c2ccccc2c2cc(NC(=O)CC(C)=O)ccc21` displayed a z-score of -0.32.

For `Cc1c(CCOC(=O)CC23CC4CC(CC(C4)C2)C3)sc[n+]1Cc1ccccc1`, the z-score is 0.256.

In the case of `N=c1oc2ccc3ccccc3c2cc1-c1nc(-c2ccccc2)cs1`, the z-score is 3.16 (active).

Consider `COCC(=O)n1nc(NCc2ccc(OC)cc2)nc1NCc1ccc(OC)cc1`, for which the z-score is -0.00999.

`CCCCNc1c2c(nc3c(-c4ccccc4)c(C)nn13)CCC2` had a z-score of -0.294.

`CC(=O)NC(=S)Nc1ccc(-c2nc3ccc(C)cc3s2)cc1`: the z-score is 0.23.

As for `CC(=O)N1CCC(N(CCN2CCOCC2)C(=S)Nc2cc(C)ccc2C)CC1`, the z-score is -0.0971.

In turn, `C/C(=N\NC(=S)NC(C)C)c1ccc(-n2ccnc2)cc1` came in with a z-score of -0.306.

`Cc1cc(C(=O)OCC(=O)Nc2ccc(F)cc2)c(C)o1`: the z-score came out at 2.45.

Take `CC(=O)c1ccc(NC(=O)CCn2c(=O)oc3ccccc32)cc1`: the z-score is -0.318.

Regarding `Fc1ccc(NC(=S)Nc2cccc(Cl)c2)cc1`, the z-score was 1.26.

`CCCc1cc(-c2nc(-c3ccc(Cl)cc3)cs2)ccn1` returned a z-score of -0.136.

Regarding `C1=CN2CCC1C(c1ccccc1)C2` (stereo not drawn), the z-score turned out to be 2.05.

With `O=[N+]([O-])c1ccccc1N/N=C/c1cc2ccccc2nc1Cl`, the z-score is -0.459.

`O=C1NC(=O)C2(COC(c3ccccc3Cl)OC2)S1` (stereo not drawn) came in with a z-score of -0.116.

Take `O=C(CN(Cc1ccco1)C(=O)c1ccc(Cl)cc1)Nc1ccc(Cl)c(Cl)c1`: the z-score is -0.0983.

The compound `CCOC(=O)C1=C(CC)Nc2ccccc2N=C1NC(=O)Nc1ccccc1OC` yielded a z-score of 0.249.

`CC(C)[C@H](NC(=O)c1ccccc1)C(=O)OCC(=O)N1CCCc2ccccc21` registered a z-score of 0.0154.

Turning to `COc1cc(OC)c(NC(=O)c2cccc(F)c2)cc1Cl`, the z-score was -0.155.

Compound `O=C(NCc1cn(-c2ccccc2)nc1-c1ccccc1)c1ccc([N+](=O)[O-])cc1` showed a z-score of -0.0499.
